A selection: hits, their analogues and other compounds. The true share with any hit is near 11%.
NPR1 antag – antagonists of human natriuretic peptide receptor Npr1; P16066; HEK293 hNpr1 GloSensor cGMP, ANP-stimulated luminescence; Potency, µM (doses to about 46.3 µM), for inactives: at the highest dose activity change, negative = inhibition, most hits filed as inhibitors; hit rate 1.6% among 76,000; calls by dose curve; note: % is set by controls: 0 for no effect and ±100 for the full control effect; nearly all actives have a fitted effect of over 60% in size
Target sequence (P16066 whole entry, looked up): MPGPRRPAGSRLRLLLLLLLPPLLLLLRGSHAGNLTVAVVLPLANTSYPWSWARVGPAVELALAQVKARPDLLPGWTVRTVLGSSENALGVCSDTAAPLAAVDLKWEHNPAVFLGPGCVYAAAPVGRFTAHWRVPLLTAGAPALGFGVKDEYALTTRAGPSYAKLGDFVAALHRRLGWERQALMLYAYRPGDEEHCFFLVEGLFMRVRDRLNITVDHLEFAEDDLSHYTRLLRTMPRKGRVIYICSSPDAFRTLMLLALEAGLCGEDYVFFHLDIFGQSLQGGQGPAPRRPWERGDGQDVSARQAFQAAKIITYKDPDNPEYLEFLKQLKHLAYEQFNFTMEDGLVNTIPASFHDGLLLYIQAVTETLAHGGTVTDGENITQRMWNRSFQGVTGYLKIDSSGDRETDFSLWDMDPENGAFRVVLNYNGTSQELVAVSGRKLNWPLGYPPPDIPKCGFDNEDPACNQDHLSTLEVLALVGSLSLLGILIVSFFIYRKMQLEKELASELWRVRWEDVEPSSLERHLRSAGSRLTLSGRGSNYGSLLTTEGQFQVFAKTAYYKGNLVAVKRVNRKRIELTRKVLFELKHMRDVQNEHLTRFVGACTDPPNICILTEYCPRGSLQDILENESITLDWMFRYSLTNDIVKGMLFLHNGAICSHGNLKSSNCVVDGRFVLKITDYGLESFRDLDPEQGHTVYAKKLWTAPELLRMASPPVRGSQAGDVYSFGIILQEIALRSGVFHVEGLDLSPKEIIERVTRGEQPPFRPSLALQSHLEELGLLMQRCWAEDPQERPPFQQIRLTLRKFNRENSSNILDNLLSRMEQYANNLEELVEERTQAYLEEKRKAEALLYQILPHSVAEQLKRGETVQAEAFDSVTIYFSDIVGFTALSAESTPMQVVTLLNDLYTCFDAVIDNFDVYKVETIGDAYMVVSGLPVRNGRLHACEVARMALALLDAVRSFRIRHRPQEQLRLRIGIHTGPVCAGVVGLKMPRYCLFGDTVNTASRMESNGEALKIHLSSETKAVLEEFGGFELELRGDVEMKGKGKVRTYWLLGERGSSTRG
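HEK293 cells stably expressing human Npr1 and cGMP GloSensor pGS-40F, loaded 2 h with 2% GloSensor reagent, given compound 30 min at room temperature. Luminescence read before and 20 min after 0.1 nM hNppA.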
HEK293 tox – kills HEK 293 cells; HEK 293 viability, ATP luminescence (CellTiter-Glo), 48-72 h; Potency, µM (highest dose often 115 µM), inactives show at the highest dose activity change, negative = cytotoxicity, actives largely listed as inhibitors; hit rate 6.6% among 94,000; AID 1345083; note: % is set by controls: 0 for no effect and ±100 for the full control effect; nearly all actives have a fitted effect of over 60% in size
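Luminescence from cellular ATP, measured with CellTiter-Glo, indicates HEK 293 viability. Cells plated at 250 cells/well are treated with compound for 48 or 72 hr at 37 degree Celsius before reagent addition.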
NIH3T3 tox – kills NIH 3T3 cells | NIH 3T3 viability, CellTiter-Glo ATP luminescence, 48-72 h | Potency, µM (doses to about 96.7 µM), without a hit: top-dose activity change, negative = cytotoxicity, usual class: inhibitors | hit rate 4.3% among 94,000; note: % is set by controls: 0 for no effect and ±100 for the full control effect; nearly all actives have a fitted effect of over 55% in size
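Cytotoxicity was measured by CellTiter-Glo ATP luminescence after 48 or 72 h compound exposure at 37 °C. Mouse NIH 3T3 fibroblasts were seeded at 400 cells/well and dosed by 23 nL pin transfer.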
FLuc inh-1 – blocks purified firefly luciferase enzyme activity; hit rate 2.5% among 76,000; Potency, µM (highest dose often 115 µM), actives largely listed as inhibitors; purified P. pyralis luciferase, luminescence, biochemical; P08659; note: % is set by controls: 0 for no effect and ±100 for the full control effect; nearly all actives have a fitted effect of over 65% in size
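Luminescence read by CCD imaging after purified firefly luciferase (10nM final) was added to substrate buffer holding 10uM D-luciferin and 10uM ATP, pH 7.5, pre-dosed with compound.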
FLuc SDR -ATP – binders stabilizing firefly luciferase, without ATP; shares compounds with FLuc inh-1; Purified FLuc-C-HiBiT, Nano-Glo HiBiT luminescence, no ATP; Potency, µM (top dose mostly 32.7 µM), for the others: at the highest dose activation (signal gain), actives largely listed as activators; hit rate 7.8% among 1,300; note: nearly all actives have a fitted effect of over 55% in size
FLuc SDR ATP – binders stabilizing firefly luciferase, plus ATP | AID 1963319 | shares compounds with FLuc inh-1 | hit rate 8.7% among 1,300 | Potency, µM (doses to about 32.7 µM), inactives show at the top dose activation (gain of signal), most hits filed as activators | purified FLuc-C-HiBiT + ATP, HiBiT complementation luminescence;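 note: signal reports ligand binding via conformational change of the enzyme rather than luciferase catalysis; % of control where 0% means no effect; nearly all actives have a fitted effect of over 55% in size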
FLuc inh-2 – blocks firefly luciferase enzymatic activity | Potency, µM (top dose mostly 32.7 µM), for the others: top-dose activity change, negative = inhibition, usual class: inhibitors | AID 1963320 | hit rate 42% among 1,300 | shares compounds with FLuc inh-1 | purified FLuc-C-HiBiT enzyme, luciferin luminescence; note: % is set by controls: 0 for no effect and ±100 for the full control effect; nearly all actives have a fitted effect of over 70% in size
Starred values were filed as active, the others as inactive; [ ] = dose if it differs, or a comment. Unless noted, calls come from the whole dose curve; as a rule, active = well fitted curve in the direction sought with a large enough effect; inconclusive = small, poorly fitted or top-dose-only effect, or another doubt; inactive = no such curve, though single readings can be large; an effect the other way counts as inactive or inconclusive. Potency is the fitted concentration of half-maximal effect.

CSc1ccc(-c2cccc(C(=O)NCC(=O)NC3CC3)c2)cc1 was read as HEK293 tox inconclusive and NIH3T3 tox -31.1%.
For Cc1ccc(CC(=O)N2CCCC(c3noc(COc4ccccc4)n3)C2)cc1 (centres undefined) the results were NPR1 antag inconclusive, HEK293 tox inconclusive, NIH3T3 tox inconclusive and FLuc inh-1 inactive.
Screening Cc1ccc(-c2cc(N)n(-c3ccc(C)cc3)n2)cc1 returned FLuc SDR -ATP 23.3%, FLuc SDR ATP 13.9% and FLuc inh-2 inconclusive.
For COCCn1c(=O)c2c(n1Cc1ccccc1)CN(C(=O)c1cc3ccccc3[nH]1)CC2 the results were NPR1 antag 0.5%[70.6 µM], HEK293 tox -10.8%[172 µM], NIH3T3 tox inconclusive and FLuc inh-1 inactive.
Screening COc1ccc(/C=C/c2ccc3c(c2)C(=O)N2CC[C@H](NC(=O)CCC(=O)O)[C@H]2C(=O)N3)cc1 returned NPR1 antag 4.6%, HEK293 tox -1.0%, NIH3T3 tox -3.2%, FLuc inh-1 6.31µM*, FLuc SDR -ATP inconclusive, FLuc SDR ATP inconclusive and FLuc inh-2 inconclusive.
CC(=O)N1CCC(Cc2ccc(C(=O)N3CCCCC3CN3CCCCC3)cc2)CC1 (centres undefined) was read as HEK293 tox -5.8% and NIH3T3 tox -18.3%.
For C[C@@]12CO[C@@H](Cc3ccccc3)O[C@@H]1CC[C@]1(C)C2CC[C@@H](O)[C@H]1CC(=O)NCc1ccccc1 (some centres undefined) the results were NPR1 antag -4.3%, HEK293 tox inconclusive, NIH3T3 tox inconclusive and FLuc inh-1 inactive.
Screening COCCCNC(=O)C1CCc2nnc(-c3cccc(C(F)(F)F)c3)n21 (centres undefined) returned HEK293 tox 1.1% and NIH3T3 tox 0.6%.
Screening Cc1cccc2c1O[C@H]1[C@H](C(=O)O)CN(C(=O)c3ncoc3-c3ccccc3)[C@@H]21 returned HEK293 tox -16.6% and NIH3T3 tox inconclusive.
For O=c1c2c(n(Cc3cccnc3)n1CCc1ccccc1)CN(Cc1ccc3c(c1)CCO3)CC2 the results were NPR1 antag -6.2%, HEK293 tox -29.5%, NIH3T3 tox inconclusive and FLuc inh-1 inactive.
`Cc1csc(NC(=O)c2nc3c(o2)CCN(Cc2cccc(F)c2)CC3)n1` gave NPR1 antag -24.8%[70.6 µM], HEK293 tox 50.1µM*, NIH3T3 tox inconclusive, FLuc inh-1 2.82µM*, FLuc SDR -ATP 31.1%[49.3 µM], FLuc SDR ATP inconclusive and FLuc inh-2 14.3µM*.
For O=C(Nc1ccccc1-c1nc2ccccc2s1)c1ccc(F)cc1 the results were FLuc SDR -ATP 7.6%, FLuc SDR ATP 6.7% and FLuc inh-2 -7.3%.
`Cc1ccc(C(=O)N2CCN(CCn3nc4n(c3=O)CCCC4)CC2)cc1` gave HEK293 tox -11.5% and NIH3T3 tox -10.2%.
COc1ccccc1-c1nc(-c2ccc(C(=O)O)cc2)no1 was read as FLuc SDR -ATP 15.7%, FLuc SDR ATP 2.21µM* and FLuc inh-2 1.97µM*.
For Cc1c(-c2ccccc2F)[nH]c2ccc(CNC(=O)C3C=CCN3)cc12 (centres undefined) the results were NPR1 antag -22.9%, HEK293 tox inconclusive, NIH3T3 tox inconclusive, FLuc inh-1 10µM*, FLuc SDR -ATP 18.9%, FLuc SDR ATP 13.3% and FLuc inh-2 inconclusive.
Screening O=C(c1cc(-c2ccc(F)cc2)nc2ccccc12)N1CCC(Cc2nncn2CC2CC2)CC1 returned NPR1 antag -21.2%, HEK293 tox 44.7µM*, NIH3T3 tox inconclusive, FLuc inh-1 12.6µM*, FLuc SDR -ATP inconclusive, FLuc SDR ATP 21.4% and FLuc inh-2 8.81µM*.
For Cc1cc(C)cc(C(=O)N2CCCC(n3cc(-c4noc(C)n4)nn3)C2)c1 (centres undefined) the results were NPR1 antag -14.8%, HEK293 tox 15.2%, NIH3T3 tox -4.9% and FLuc inh-1 inactive.
O=C1CCC2(C(=O)NCCc3ccccc3)CCCC=C2N1c1ccccc1 (centres undefined) was read as NPR1 antag -23.1%, HEK293 tox inconclusive, NIH3T3 tox -13.7%, FLuc inh-1 3.16µM*, FLuc SDR -ATP 10.8%, FLuc SDR ATP 19.8% and FLuc inh-2 inconclusive.
For CCOc1ccc(-c2cc(CCCC(=O)NCCc3ccc(OCC)c(OCC)c3)no2)cc1 the results were FLuc SDR -ATP 12.9%, FLuc SDR ATP inconclusive and FLuc inh-2 3.51µM*.
For O=C(c1cc2ccccc2[nH]1)N1CCN2CCS(=O)(=O)N(C3CC3)C(=O)C2C1 (centres undefined) the results were HEK293 tox inconclusive and NIH3T3 tox -24.1%.
For CC(=O)c1cccc(NC(=O)c2nc3ccccc3n(C)c2=O)c1 the results were FLuc SDR -ATP 4.42µM*, FLuc SDR ATP inconclusive and FLuc inh-2 3.13µM*.
Screening Cc1cc(C)cc(OCC(=O)Nc2ccc(-c3nc4ccccc4s3)cc2)c1 returned FLuc SDR -ATP 13.6%, FLuc SDR ATP 10.2% and FLuc inh-2 -1.2%.
For COc1ccc(-c2nc(-c3ccc(C(=O)O)cc3)no2)cc1 the results were FLuc SDR -ATP 12.4µM*, FLuc SDR ATP 0.111µM* and FLuc inh-2 0.111µM*.
Screening O=C(Nc1ccccc1)c1nc2c(o1)CCN(Cc1ccc(O)cc1)CC2 returned NPR1 antag 25.1µM*, HEK293 tox inconclusive, NIH3T3 tox -29.6%[138 µM], FLuc inh-1 0.562µM*, FLuc SDR -ATP inconclusive, FLuc SDR ATP inconclusive and FLuc inh-2 5.08µM*.
`OCC1(CC2CC2)CCCN(c2nc(-c3ccccc3)no2)C1` (centres undefined) gave NPR1 antag -3.5%, HEK293 tox inconclusive, NIH3T3 tox inconclusive, FLuc inh-1 14.1µM*, FLuc SDR -ATP 10.9%, FLuc SDR ATP 12.5% and FLuc inh-2 -12.2%.
`c1csc(-c2nc3nccc(-c4cc5ccccc5o4)n3n2)c1` gave NPR1 antag 4.4%, HEK293 tox inconclusive, NIH3T3 tox -27.9% and FLuc inh-1 inactive.
Screening COc1ccc(-c2cc(C(=O)NCc3ccnc(N)c3)c3c(c2)ncn3C)cc1 returned NPR1 antag -7.6%[70.6 µM], HEK293 tox inconclusive, NIH3T3 tox inconclusive and FLuc inh-1 inactive.
For c1cncc(Nc2cc3c(cn2)CN(Cc2ccn[nH]2)CCN3)c1 the results were FLuc SDR -ATP 21.2%[49.3 µM], FLuc SDR ATP 14.2%[49.3 µM] and FLuc inh-2 inconclusive.
